tim10-1 inh – growth inhibitors of tim10-1 mutant yeast | S. cerevisiae tim10-1 ts strain growth, BacTiter-Glo, 24 h | inhibition, % at 20 µM | hit rate 2.2% among 330,000 | AID 463190;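 active means inhibition of at least 40%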;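 further: mutant grown at 25 °C; 0% = DMSO wells with yeast and 100% = wells holding no yeast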
SKKanGAS inh – SKKanGAS growth inhibition; S. pyogenes SKKanGAS, kanamycin growth, BacTiter-Glo, 6 h; inhibition, % at 7.5 µM; AID 1662; hit rate 1.3% among 300,000;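 active means mean replicate score, as percent of positive control median, at least 50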;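 further: strain carries kanamycin resistance gene driven by streptokinase promoter and grows in 40 µg/ml kanamycin; loss of luminescence reflects streptokinase promoter inhibition or plain growth inhibition; 0% = median of DMSO wells and 100% = positive control at its reference dose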
TIM10 inh – TIM10 yeast growth inhibition; S. cerevisiae TIM10 strain growth, BacTiter-Glo luminescence, 24 h; inhibition, % at 10 µM; hit rate 1.4% among 330,000; AID 463195;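 active means inhibition of 40% or more at the single tested concentration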;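 further: wild-type TIM10 isogenic control strain grown at permissive 25 °C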
PfHsp90 yeast 2 – reduces growth (ATP signal) of yeast expressing P. falciparum Hsp90 | S. cerevisiae expressing PfHsp90, BacTiter-Glo ATP, 48 h; yeast lacking PDR1 and PDR3 efflux regulators | hit rate 0.32% among 310,000 | inhibition, % at 9.4 µM;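 active means every replicate shows inhibition above about 80%, whatever the replicate mean, limit read from the data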;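 further: 0% = DMSO neutral controls and 100% = 20 µM radicicol positive controls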
tim23-1 inh – growth inhibitors of tim23-1 mutant yeast; hit rate 1.3% among 330,000; inhibition, % at 20 µM; S. cerevisiae tim23-1 growth, BacTiter-Glo luminescence, 24 h;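 active means growth inhibition of the mutant yeast at or above 50%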;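 further: temperature-sensitive mutant grown at 25 °C; plate controls were DMSO-treated mutant yeast for no effect and medium wells lacking yeast for full effect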
tim10-1 conf – tim10-1 yeast growth inhibition, confirmed; inhibition, % at 20 µM; hit rate 56% among 7,400; S. cerevisiae tim10-1 ts strain growth, BacTiter-Glo, 24 h; shares compounds with tim10-1 inh;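 active means inhibition of yeast growth at or above a set limit in either of two repeat tests at 20 µM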;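 further: tim10-1 mutant grown at permissive 25 °C to find synthetic lethal compounds; 0% = DMSO yeast wells and 100% = medium wells without yeast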
The depositor's hits bear a star; . = no result given. Hits are enriched below; roughly 4.4% of the tested compounds scored in any of these assays.

SMILES | tim10-1 inh | SKKanGAS inh | TIM10 inh | PfHsp90 yeast 2 | tim23-1 inh | tim10-1 conf
C#CCOCCOCCOCCNc1nc(N2CCN(C(=O)CCCCCCCCCCNC(=O)Cn3cc(C[C@@H](C)O)nn3)CC2)nc(N2CCN(C(=O)CCCCCCCCCCNC(=O)Cn3cc(C[C@@H](C)O)nn3)CC2)n1 | 4.3 | . | -5.1 | -2.8 | 6.0 | .
COc1cc(/C=C\C(=O)NCc2ccc3c(c2)cc(C)n3C)cc(OC)c1OC | 2.1 | 10.7 | -5.5 | -17.1 | 10.7 | .
COc1cc2c(cc1OC)C(C)N(C(=O)c1cc3c(C)cc(C)cc3[nH]1)CC2 (stereo not drawn) | 41.0* | 4.5 | 20.8 | -13.5 | 39.4 | 10.5
Cc1nc(SCC(=O)NNC(=O)c2cccs2)[nH]c(=O)c1C | 4.7 | 0.6 | 0.0 | -19.0 | 0.1 | .
Cc1ccc2ccccc2c1NC(=O)c1ccco1 | 7.6 | -5.0 | 7.3 | 1.9 | 10.5 | .
COc1cc(C)ccc1OCc1cc(C(=O)N2CCC(c3ccc(F)cc3)C2)no1 (stereo not drawn) | 41.0* | 13.8 | 19.3 | -4.5 | 33.1 | 26.9*
CCC(=O)N(c1nnc(SCC(=O)c2ccc[nH]2)s1)C1CC1 | -2.0 | . | -8.0 | -9.6 | 4.6 | .
COc1ccc2[nH]c(C(=O)O)c(CCNC(=O)/C=C/c3ccc(O)c(OC)c3)c2c1 | 6.3 | 3.3 | 6.9 | -2.0 | -3.2 | .
O=C(/C=C/C=C/c1ccccc1)CC1(O)C(=O)N(CCc2ccccc2)c2ccccc21 (stereo not drawn) | 45.0* | 24.3 | 27.4 | . | 41.4 | 52.5*
OCCNc1nc(Nc2ccc(Cl)cc2)nc(N2CCCC2)n1 | 24.9 | 0.1 | 16.1 | 2.3 | 34.7 | .
COc1cc(C(O)P(=O)(OC2CCCCC2)c2ccc(N(C)C)cc2)cc(OC)c1OC (stereo not drawn) | 15.5 | -7.5 | 17.6 | . | 5.6 | .
COc1ccc(C(=O)c2sc(Nc3ccccc3)nc2N)cc1 | 1.1 | 15.7 | 2.6 | 5.6 | 13.0 | .
CN(C(=O)C(C)(C)C)C1c2c(ccc3ccccc23)OCC1CO (stereo not drawn) | . | 3.0 | . | -6.3 | . | .
CN1CCN(/N=C/c2ccc(N(C)c3ccccc3)cc2)CC1 | 4.6 | -0.7 | -32.3 | -8.3 | 8.9 | .
Oc1cccc(Oc2ncc(C(F)(F)F)cc2Cl)c1 | 48.7* | -6.0 | 23.6 | -20.8 | 13.5 | 40.5*
C/C(=N\NC(=O)c1cc2c(s1)CCC(C)C2)c1ccncc1 (stereo not drawn) | 53.8* | -7.9 | 20.8 | 7.5 | 40.0 | 32.2*
Oc1c(CN2CCN(c3ccccn3)CC2)cc(Cl)c2cccnc12 | 52.3* | 108.1* | 25.5 | -9.4 | 45.7 | 19.4
CC(CC(=O)NCc1ccc(Cl)cc1)S(=O)(=O)c1ccc2c(c1)NC(=O)CO2 (stereo not drawn) | 14.6 | -3.9 | -4.8 | 13.9 | 10.5 | .
CCOC(=O)/C(=N/Nc1ccccc1)c1csc(Nc2ccccc2)n1 | 48.1* | 91.2* | 34.3 | 0.7 | 37.5 | 19.1
COc1cc(C)nc(N(C)S(=O)(=O)c2ccccc2Cl)n1 | 42.6* | 4.3 | 25.5 | -23.3 | 22.9 | 25.8
COc1ccc(-c2cn3c4c(sc3n2)CCCC4)cc1 | 41.4* | -18.4 | 31.8 | 15.1 | 38.0 | 11.2
Nc1ccccc1N=Cc1ccc(-c2cccc(Cl)c2)o1 | 28.9 | -4.7 | 17.9 | -55.9 | 40.0 | .
O=C(COc1ccccc1Cl)NC(=S)Nc1ccccc1N1CCCC1 | 51.1* | 3.6 | 18.8 | 8.9 | 29.1 | 19.9
Brc1ccc(N=Nc2ccc3ccccc3n2)cc1 | 40.1* | 19.3 | 19.0 | -20.5 | 26.5 | 25.9
COc1ccc2nc3cc(Cl)ccc3c(Nc3cc(C(C)C)c(O)cc3C)c2c1 | 46.7* | 11.7 | 18.5 | 6.3 | 40.6 | 36.6*
SMILES | tim10-1 inh | SKKanGAS inh | TIM10 inh | PfHsp90 yeast 2 | tim23-1 inh | tim10-1 conf
O=C1C2ON(c3ccccc3)C(c3ccccc3F)C2C(=O)N1c1ccccc1 (stereo not drawn) | 19.4 | 3.5 | 1.8 | -20.7 | 15.2 | .
C=CCNc1sc(C(=O)c2ccccc2)c(N)c1-c1nc2ccccc2s1 | 40.0* | 22.3 | 22.0 | . | 44.2 | 17.9
N#Cc1ccccc1OCc1cccc(S(=O)(=O)N2CCOCC2)c1 | 12.0 | . | -4.1 | 6.1 | 27.4 | .
Clc1ccccc1-c1nn2c(-c3ccccn3)nnc2s1 | 40.2* | 8.6 | 11.5 | . | 30.4 | 39.8*
C=C(C)COc1ccc(-c2nc(N)ncc2-c2ccc(OC)c(OC)c2)c(O)c1 | 22.9 | -3.5 | 22.8 | 7.1 | 30.6 | .
CC(C)c1cc(NCC2CCCO2)n2c(nc3ccccc32)c1C#N (stereo not drawn) | 48.0* | 12.5 | 26.2 | 37.5 | 36.7 | 34.1*
O=C1c2cccc3c(N4CCCCC4)ccc(c23)C(=O)N1CCO | 46.1* | -2.8 | 28.5 | -9.3 | 40.8 | 29.4
Cc1ccc(OCC(=O)O/N=C(\N)Cc2ccc([N+](=O)[O-])cc2)cc1C | 52.4* | -7.9 | 16.1 | 1.8 | 29.1 | 53.3*
CN(CCCS(=O)(=O)[O-])c1ccc(/C=C/c2ccc3ccccc3[n+]2C)cc1 | 43.0* | 6.2 | 7.7 | -10.2 | 38.6 | 4.8
CC(Sc1ccccc1F)C(=O)Nc1ccc2c(c1)OCCO2 (stereo not drawn) | -17.9 | . | -7.7 | 10.5 | 15.0 | .
CCCc1nnc(NC(=O)c2nc(S(=O)(=O)Cc3cccc(C)c3)ncc2Cl)s1 | 23.1 | 2.9 | 7.3 | 4.0 | 6.4 | .
O=C(COC(=O)c1ccc(S(=O)(=O)C(F)F)cc1)Nc1ccccc1C(=O)NC1CC1 | -10.9 | . | 0.0 | . | -8.2 | .
CC(C)N1C/C(=C/c2cccnc2)C(=O)/C(=C/c2cccnc2)C1 | . | . | . | 16.4 | . | .
CCCOc1ccc(NC(=O)CC2C(=O)N(CC)C(=S)N2Cc2cccs2)cc1 (stereo not drawn) | 49.6* | 2.7 | 13.6 | 24.8 | 9.7 | 34.9*
O=C(NC(=S)NCCC1=CCCCC1)c1cncc(Br)c1 | 42.1* | -6.9 | 27.3 | -52.9 | 30.0 | 23.9
COC(=O)N/N=C/c1ccc(-c2cccc(Cl)c2)o1 | -32.5 | -13.3 | 6.6 | 16.3 | 20.4 | .
N/C(Cc1ccc([N+](=O)[O-])cc1)=N\OC(=O)Cc1ccccc1 | 50.5* | -0.2 | 14.3 | -0.7 | 15.4 | 41.0*
CCOc1ccc(-n2cc(C(=O)Nc3cccc(OC)c3)c3cc(OC)c(OC)cc3c2=O)cc1 | 41.8* | 6.4 | 12.3 | -17.5 | 22.6 | 35.9*
CCNC(=S)N/N=C/c1c(Cl)cccc1Cl | 40.9* | -9.2 | 21.2 | 3.5 | 19.3 | 22.4
O=C(c1ccc(-c2cccc(C(F)(F)F)c2)o1)N1CCCCCCC1 | 40.8* | -0.6 | 12.8 | -6.9 | 33.2 | 29.6*
Cn1ccsc1=NC(=O)c1ccc(S(C)(=O)=O)c([N+](=O)[O-])c1 | 40.1* | 6.7 | 30.9 | 6.6 | 34.5 | 27.8*
CCc1ccc(CNC(=O)CCCn2c(=O)c3cccn3c3cccnc32)cc1 | 46.3* | -6.6 | 12.6 | -8.8 | 34.3 | 6.0
